Reference: ChEMBL document CHEMBL3988442, “University of Dundee, Small-Polar-MMV Screening Library” (2021)
About 13,000 (27%) of roughly 48,000 compounds showed an effect of 50% or more. Some of the results follow.

test system: Wolbachia pipientis; assay: Anti-Wolbachia Cell-Based Screen; assay type: functional; design: scale not given: in the data most compounds retested in dose-response had high values; settings: 5 µM

| Structure (SMILES) | Percent Effect [%] |
| --- | --- |
| COc1cc(N2CC[C@@H](OC)[C@@H]2Cc2cnn(C)c2)ncn1 | 110.7 |
| COC(=O)C(NC(=O)c1ccco1)c1cc(F)ccc1F (stereo not drawn) | -3.431 |
| COc1ccc(C2CC(=O)Nc3c2nc2n3CCCC2)cc1OC (stereo not drawn) | 9.396 |
| CC(C)C(C)NC(=O)Nc1ccc(CC(N)=O)cc1 (stereo not drawn) | 98.71 |
| COCC1(NC(=O)C(c2ccc(F)cc2)N(C)C)CCCC1 (stereo not drawn) | -2.374 |
| OCCCN1CCCC1c1nc(Cc2ccc(F)cc2)no1 (stereo not drawn) | -4.354 |
| Cc1cc(NC(C)C(=O)N2CCN(c3ncccn3)CC2)ccc1F (stereo not drawn) | -7.766 |
| O=C1N(Cc2cccc(F)c2F)CCCC1(O)CNC1CCCC1 (stereo not drawn) | 4.204 |
| O[C@@H]1CN(c2nc3ccccc3s2)CC[C@H]1c1ccc2c(c1)OCO2 | 110.1 |
| O=C1N(CCCc2ccccc2)CCCC1(O)CN1CCC(CO)CC1 (stereo not drawn) | -7.352 |
| C[C@@H]1CN(C(=O)CCc2cnn(C)c2)C[C@@]1(O)C1CCC1 | -2.131 |
| CC(C)Cc1cc(C(=O)N2CCCC(n3cncn3)C2)[nH]n1 (stereo not drawn) | 6 |
| COc1cccc(CCCN2CCC(N(C)S(C)(=O)=O)CC2)c1 | -2.016 |
| O=C(Cc1cccc2cccnc12)N1CCCN(c2cccnn2)CC1 | -1.609 |
| CC(C)c1nn(C)c(Cl)c1CNCC(O)c1cccc(F)c1.Cl (stereo not drawn) | 10.68 |
| CCN(CC)C(=O)Cn1c(=O)n(Cc2ccco2)c2ncccc21 | 92.26 |
| O=C(CNC1(CCO)CCOCC1)Nc1ccc(F)cc1F | 0.1585 |
| Cc1nc(C2CCCN2CC(=O)NCCc2ccsc2)no1 (stereo not drawn) | -6.143 |
| O=C(O)CSc1nccc(-c2ccc3c(c2)OCO3)n1 | 78.66 |
| Cc1nc(COC[C@]23COC[C@H]2CN(Cc2ccoc2)C3)cs1.O=C(O)C(F)(F)F | -5.417 |
| O=C(CN1CCS(=O)(=O)CC1)NCc1cccc(Br)c1 | -5.799 |
| Cc1noc(C)c1CN(C)C(=O)c1ccc(NC2CC2)nc1 | -0.4037 |
| CC(C)COCC(NC(=O)c1cccnc1)c1ccco1 (stereo not drawn) | -0.4808 |
| CN(Cc1ncnn1C)C1CCN(c2sccc2C#N)C1=O (stereo not drawn) | 7.621 |
| Cc1ncc(CNC(=O)Cc2cccs2)c(C2CCCN2C)n1 (stereo not drawn) | 125.2 |
| CCc1nnc2n1CCN(C(=O)c1ccc(C(F)(F)F)nc1C)C2 | 5.32 |
| CC(=O)N1CCCN(C(=O)C(C)n2cncn2)CC1 (stereo not drawn) | 98.01 |
| COCCN1CCn2cc(CN(C)Cc3ccco3)nc2C1 | 6.66 |
